# Experimental data: PubChem BioAssay
# Active and inactive are the calls of the source.
# Columns and labels:
# [1] = system: Plasmodium falciparum Sir2 (PF13_0152, Sir2A); assay: Plasmodium falciparum Sir2A binding compounds – biochemical, small-molecule microarray, 635 nm fluorescence, primary screen (AID 1098); settings: fluorescence 635 nm, higher = more signal;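 also: score merges spot fluorescence intensity with its signal-to-noise ratio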
# [2] = probe aDKK1 binding to arrayed compounds – biochemical, biotinylated probe, 635/667 nm fluorescence, primary screen (AID 1099); settings: small-molecule microarray, higher = more signal;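 also: score merges 667nm spot fluorescence with signal to noise across triplicate slides; reference of the scale not given here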
# [3] = probe aCHRDL2 binding to arrayed compounds – biochemical, biotinylated probe, 635/667 nm fluorescence, primary screen (AID 1100); settings: small-molecule microarray, higher = more signal
# [4] = change in splice reporter luminescence, either direction, cell-based, HEK293, spliceosome inhibition project, primary screen (AID 1101); settings: HEK293 splicing luciferase reporter, 24 h, higher = more signal, called active from +8 up or from −8 down;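 also: HEK293 cells carrying a splicing-competent luciferase reporter gene; test concentration not given here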
# [5] = target: Fibroblast growth factor 10 (Homo sapiens) (UniProt O15520); assay: compounds binding fibroblast growth factor 10 – biochemical, small-molecule microarray, 635 nm fluorescence, primary screen (AID 1102); settings: FGF10 binding, fluorescence 635 nm, higher = more signal
# Chain of Fibroblast growth factor 10 (Homo sapiens) (O15520 whole entry, looked up): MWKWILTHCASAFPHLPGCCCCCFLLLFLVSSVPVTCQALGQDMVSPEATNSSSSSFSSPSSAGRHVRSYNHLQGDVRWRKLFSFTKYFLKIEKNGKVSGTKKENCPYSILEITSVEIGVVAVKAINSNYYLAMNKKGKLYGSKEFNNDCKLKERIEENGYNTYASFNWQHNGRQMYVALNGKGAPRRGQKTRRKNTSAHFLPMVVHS
# [6] = system: glycogen synthase kinase-3 (GSK3A per assay name; protocol says GSK3B); assay: compounds binding glycogen synthase kinase-3 – biochemical, small-molecule microarray, 635 nm fluorescence, GSK3A, primary screen (AID 1103); settings: fluorescence 635 nm, higher = more signal; also: the record names both GSK3A and GSK3B
# [7] = target: Epidermal growth factor receptor (Homo sapiens) (UniProt P00533); assay: compounds binding epidermal growth factor receptor – biochemical, small-molecule microarray, 635 nm fluorescence, primary screen (AID 1104); settings: EGFR binding, higher = more signal;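 also: score merges 667 nm emission intensity with spot signal to noise over triplicate slides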
# Chain of Epidermal growth factor receptor (Homo sapiens) (P00533 whole entry, looked up): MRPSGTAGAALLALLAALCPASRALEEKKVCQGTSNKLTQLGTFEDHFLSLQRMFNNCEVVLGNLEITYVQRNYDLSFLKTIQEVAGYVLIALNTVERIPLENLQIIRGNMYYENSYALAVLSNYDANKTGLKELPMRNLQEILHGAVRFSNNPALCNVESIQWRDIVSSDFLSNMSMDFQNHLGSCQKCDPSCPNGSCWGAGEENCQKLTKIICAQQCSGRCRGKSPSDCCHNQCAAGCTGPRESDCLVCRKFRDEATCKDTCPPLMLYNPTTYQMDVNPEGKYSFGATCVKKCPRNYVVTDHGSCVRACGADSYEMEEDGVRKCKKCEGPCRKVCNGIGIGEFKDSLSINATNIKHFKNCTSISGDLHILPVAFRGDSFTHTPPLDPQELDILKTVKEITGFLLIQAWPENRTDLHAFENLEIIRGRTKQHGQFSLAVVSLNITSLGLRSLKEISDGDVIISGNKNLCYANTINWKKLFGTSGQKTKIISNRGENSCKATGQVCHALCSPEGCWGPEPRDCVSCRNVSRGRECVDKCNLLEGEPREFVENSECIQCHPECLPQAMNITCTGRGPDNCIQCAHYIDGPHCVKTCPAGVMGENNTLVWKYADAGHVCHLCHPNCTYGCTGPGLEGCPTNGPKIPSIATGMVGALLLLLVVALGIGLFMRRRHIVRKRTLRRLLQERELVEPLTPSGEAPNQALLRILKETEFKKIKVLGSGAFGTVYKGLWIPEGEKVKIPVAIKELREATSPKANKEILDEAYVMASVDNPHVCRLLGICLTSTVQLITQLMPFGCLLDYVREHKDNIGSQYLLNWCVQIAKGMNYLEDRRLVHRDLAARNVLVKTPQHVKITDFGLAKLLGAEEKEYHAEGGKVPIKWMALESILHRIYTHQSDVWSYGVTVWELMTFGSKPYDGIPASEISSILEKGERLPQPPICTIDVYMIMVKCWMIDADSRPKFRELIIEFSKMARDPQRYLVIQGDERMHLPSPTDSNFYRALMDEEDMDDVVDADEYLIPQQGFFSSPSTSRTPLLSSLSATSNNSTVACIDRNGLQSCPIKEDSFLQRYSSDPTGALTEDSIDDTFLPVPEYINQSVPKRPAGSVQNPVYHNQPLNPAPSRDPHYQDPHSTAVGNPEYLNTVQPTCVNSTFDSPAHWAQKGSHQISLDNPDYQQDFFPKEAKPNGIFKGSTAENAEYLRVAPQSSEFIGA
# [8] = target: Follistatin-related protein 3 (Homo sapiens) (UniProt O95633); assay: compounds binding follistatin-related protein 3 – biochemical, small-molecule microarray, 635 nm fluorescence, primary screen (AID 1105); settings: FSTL3 binding, higher = more signal;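 also: score merges emission near 667 nm and signal to noise per printed spot across three slides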
# Chain of Follistatin-related protein 3 (Homo sapiens) (O95633 whole entry, looked up): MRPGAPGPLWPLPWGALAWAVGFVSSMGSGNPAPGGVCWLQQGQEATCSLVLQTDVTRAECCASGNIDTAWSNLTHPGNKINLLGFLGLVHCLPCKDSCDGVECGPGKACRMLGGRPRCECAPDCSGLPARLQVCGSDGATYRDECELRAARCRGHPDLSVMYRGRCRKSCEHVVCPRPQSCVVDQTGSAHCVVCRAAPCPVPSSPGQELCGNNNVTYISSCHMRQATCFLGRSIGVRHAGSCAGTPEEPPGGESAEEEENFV
# [9] = target: Dickkopf-related protein 1 (Homo sapiens) (UniProt O94907); assay: small molecules binding DKK1 protein – biochemical, small-molecule microarray, 635 nm fluorescence scan, primary screen (AID 1106); settings: higher = more signal;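 also: score merges emission near 667 nm with signal to noise over three replicate slides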
# Chain of Dickkopf-related protein 1 (Homo sapiens) (O94907 whole entry, looked up): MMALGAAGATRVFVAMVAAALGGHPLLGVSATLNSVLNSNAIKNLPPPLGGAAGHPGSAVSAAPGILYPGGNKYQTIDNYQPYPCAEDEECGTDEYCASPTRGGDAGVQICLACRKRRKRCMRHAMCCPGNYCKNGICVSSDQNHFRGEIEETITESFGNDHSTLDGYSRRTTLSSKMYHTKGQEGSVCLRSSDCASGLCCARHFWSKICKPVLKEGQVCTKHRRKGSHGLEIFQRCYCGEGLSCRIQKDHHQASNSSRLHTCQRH
# [10] = system: Inhibin beta A chain (activin A); assay: small molecules binding activin A – biochemical, small-molecule microarray, 635 nm fluorescence scan, primary screen (AID 1107); settings: INHBA, higher = more signal;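 also: mouse activin A protein probed at 4.33 µg/mL on printed slides; score merges bound-protein fluorescence near 667 nm with spot signal-to-noise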
SMILES,composite z-score [1],composite z-score [2],composite z-score [3],z-score [4],composite z-score [5],composite z-score [6],composite z-score [7],composite z-score [8],composite z-score [9],composite z-score [10]
C[C@H]1C2[C@H](Cc3ccccc3)NC(=O)[C@]23C(=O)NCC(=O)N2CCC[C@H]2C(=O)NC/C=C/CCC/C=C/C3[C@@H]2O[C@]12C (stereo not given in full),0.38,-0.398,-0.269,-0.0803 (inactive),-0.568,-1.26,-0.681,-0.618,-0.233,1.55
COCCCNC(=O)[C@@]1(Cc2ccccc2)N=C(c2ccc(OCCCO)cc2)O[C@H]1c1ccccc1CN=[N+]=[N-],0.47,1.09,1.32,-0.469 (inactive),0.807,1.28,-0.105,0.859,-0.172,0.384
O=C1C2C=CC(C(O)c3c(F)cccc3Cl)N(Nc3ccccc3F)C2C(=O)N1c1ccccc1 (stereo not given),0.537,0.923,1.09,1.4 (inactive),1.28,0.533,-0.0195,0.551,-0.62,0.87
O=C1C2C=CC(C(O)c3ccc(-c4ccccc4)s3)N(Nc3ccccc3)C2C(=O)N1c1ccccc1 (stereo not given),1.5,0.753,0.953,1.1 (inactive),0.722,0.808,-0.0664,1.03,-0.632,0.845
C[N+](C)(C)CCCC[C@@H]1NC(=O)[C@H]2C[C@@H](C(=O)NCCCCCCNC(=O)CS)[C@@H](c3ccc(O)cc3)N2C1=O,-0.783,-0.0452,0.782,-0.45 (inactive),-0.347,-1.09,-0.805,-0.884,-0.628,0.507
CN(C)CCCCNC(=O)[C@@H]1C[C@@H]2C(=O)N[C@@H](CCCCN)C(=O)N2[C@@H]1c1ccc(O)cc1,1.09,-0.0238,0.309,-0.162 (inactive),0.41,1.07,0.606,0.463,1.26,0.684
CCOC(=O)C1=CC[C@@H](c2ccc(C(F)(F)F)cc2)N(S(=O)(=O)c2ccc(C)cc2)[C@H]1c1ccccc1,0.544,1,1.12,-2.54 (inactive),0.485,1.31,-0.0946,0.799,-0.305,-0.0699
C=CCC(OC(C)=O)[C@@H]1[C@@H](N(Cc2ccc(-c3cccc(C(F)(F)F)c3)o2)C(=O)Cc2ccc(OC)cc2)c2cc(OCCCO)ccc2N1C(=O)c1ccc2ccccc2c1 (stereo not given in full),0.403,-0.179,0.577,-0.814 (inactive),-0.344,-1.46,-0.488,0.195,-0.298,1.39
CC(=O)Nc1cc(Br)ccc1C(=O)NCc1ccccc1,0.695,-0.0601,0.416,-0.508 (inactive),-0.158,0.0021,-0.274,-0.187,-0.221,0.305
CCN(CC)c1ccc(N2CC=CC34O[C@@H]5C=CCOC(=O)[C@@H]5[C@H]3C(=O)N(CCCCCCO)[C@@H]4C2=O)cc1 (stereo not given in full),1.85,-0.131,0.844,-0.93 (inactive),-0.655,-0.559,-0.366,-0.406,-0.863,1.17
COC(=O)[C@@]1(Cc2ccc(F)cc2)[C@H]2c3cc(C(=O)N(C)C)n(Cc4ccc(C)o4)c3C[C@H]2CN1C(=O)c1ccccc1,1.29,2.05,0.495,-1.6 (inactive),0.152,0.102,-1.87,-1.13,-1.39,1.07
[N-]=[N+]=NCc1ccccc1[C@@H]1OC(c2ccc(OCCCO)cc2)=N[C@]1(CCS(=O)(=O)c1ccccc1)C(=O)N1CCCCC1,1.65,0.0798,0.904,-0.162 (inactive),0.828,1.29,0.453,1.19,-0.154,1.08
CCCCC(=C=CC[C@@H](O)c1ccc(CO)o1)CCO,0.175,-0.119,-0.479,0.37 (inactive),0.788,0.621,-0.617,-0.0762,0.294,1.26
CC(C)(C)OC(=O)CC[C@]1(C(N)=O)N=C(c2ccc(OCCCO)cc2)O[C@H]1c1ccccc1,0.883,1.32,1.35,0.138 (inactive),1.36,0.555,-0.589,-0.188,-1.16,0.976
O=C1NC(=O)C2C1C=CC(C(O)C1CC=CCC1)N2Nc1ccccn1 (stereo not given),1.27,0.228,0.21,1.17 (inactive),0.946,0.0089,1.25,0.179,1.33,1.75
CCCC[C@H]1C[C@@H]1[C@@H]1N(P(=O)(c2ccccc2)c2ccccc2)C[C@@](O)(c2ccccc2)CC12CC2,0.17,1.12,1.28,-0.644 (inactive),-0.295,0.0826,-0.678,0.21,-1.51,0.973
O=C(CS)NCCCCCNC(=O)[C@@H]1C[C@@H]2C(=O)NCC(=O)N2[C@@H]1c1cccc(OCCO)c1,1.17,0.0565,0.21,-1.82 (inactive),0.18,0.0776,0.752,0.0486,0.543,0.501

SMILES,composite z-score [1],composite z-score [2],composite z-score [3],z-score [4],composite z-score [5],composite z-score [6],composite z-score [7],composite z-score [8],composite z-score [9],composite z-score [10]
COc1ccc([C@H]2C[C@H]3C(Br)=C[C@@]2(CO)C(=O)[C@]32CO2)cc1,-0.194,-0.118,0.565,-0.206 (inactive),-0.0884,-0.516,0.197,-0.387,-0.198,1.32
NC(=O)NCC#Cc1ccc2c(c1)[C@]1(C(=O)N2)[C@H](C(=O)O)[C@H]2C(=O)O[C@H](c3ccccc3)[C@H](c3ccccc3)N2[C@@H]1c1ccc(O)cc1,0.783,1.18,1.24,0.72 (inactive),0.295,-0.576,-0.16,1.28,0.181,1.25
C#CCN(C/C=C/c1ccccc1)[C@H](CO)c1ccccc1,-0.222,-0.583,-0.506,0.985 (inactive),0.0797,0.0831,-0.0239,0.598,0.358,-0.283
CN1C(=O)C2C=CC(C(O)c3ccccc3)N(N3CCCCC3)C2C1=O (stereo not given),1.75,0.159,0.846,0.651 (inactive),1.26,0.83,-0.0247,0.494,0.0514,0.932
NCCCCCCNC(=O)[C@H]1C[C@H]2C(=O)N[C@@H](Cc3ccccc3)C(=O)N2[C@H]1c1cccc(OCCO)c1,0.809,0.682,0.713,-0.895 (inactive),0.324,0.0638,0.13,0.362,-0.0608,0.101
O=C1OCCC=C[C@H]2OC34C=CCN(Cn5nnc6ccccc65)C(=O)[C@H]3N(CCO)C(=O)[C@@H]4C12 (stereo not given in full),1.34,0.362,0.254,-0.456 (inactive),-1.55,-1.6,-1.77,-1.04,-1.64,-0.539
C#CCN1[C@@H](Cc2ccc(O)cc2)C(=O)O[C@H](Cc2ccccc2)[C@@H]1/C=C/C1CC1,-0.0032,-0.366,-0.337,1.99 (inactive),0.172,-0.102,0.002,-0.149,0.0874,0.718
C=C(CCCC)C(=O)CC[C@H](OC(=O)c1cccnc1)c1ccc(OCCO)cc1,0.142,-0.117,0.27,0.98 (inactive),-0.0659,-0.0084,-0.317,-0.173,0.183,0.877
C#CCNCc1ccccc1,-0.375,-0.192,-0.288,0.258 (inactive),0.2,0.539,0.397,0.349,0.183,0.209
O=C1O[C@H](c2ccccc2)[C@H](c2ccccc2)N2[C@H]1[C@@H](C(=O)N1CCN(c3ncccn3)CC1)[C@]1(C(=O)Nc3ccc(C#CC4=CCCCC4)cc31)[C@H]2c1ccccc1OCCO,1.7,-0.14,0.259,-1.14 (inactive),1.02,1.3,0.645,1.31,0.71,1.08
C=CC1c2cc(O)c(OC)cc2CCN1Cc1cccc(OC(F)(F)F)c1 (stereo not given),-0.128,-0.0819,0.516,-0.918 (inactive),-0.438,-0.765,-0.417,0.0396,-0.0102,1.64
CC(C)N1CC=CC23O[C@@H]4C=CCOC(=O)[C@@H]4[C@H]2C(=O)N(CCCCCO)[C@@H]3C1=O (stereo not given in full),0.818,-0.288,0.248,-1.54 (inactive),-0.927,-0.69,-0.0616,-0.266,-0.758,0.66
CCCNC(=O)[C@@]1(Sc2ccc(C)cc2)CC(=O)N(Cc2ccccc2C(F)(F)F)[C@@H]1c1ccc(CO)cc1I,1.53,0.277,0.726,-1.6 (inactive),0.441,0.119,-0.293,1.01,0.262,1.24
C=CCOC(=O)[C@H]1[C@@H]2C(=O)O[C@@H](c3ccccc3)[C@@H](c3ccccc3)N2[C@@H](c2ccc(OCCOC(=O)[C@H]3C[C@H]4C(=O)N[C@@H](CCCCN(C)C)C(=O)N4[C@H]3c3cccc(OCCO)c3)cc2)[C@]12C(=O)Nc1ccc(I)cc12,0.79,-0.267,-0.254,1.52 (inactive),1.32,1.16,0.527,1.46,1.07,1.11
COCCOC(=O)N1C(=O)[C@@]2(c3cc(C#CC4(O)CCCCCC4)ccc31)[C@H](c1ccccc1OCCO)N1[C@H](c3ccccc3)[C@H](c3ccccc3)OC(=O)[C@H]1[C@@H]2C(=O)N1CCc2cc(OC)c(OC)cc2C1,1.09,0.0591,0.179,0.202 (inactive),0.99,0.929,0.345,0.528,0.0815,-0.0614
COC(=O)c1c(CC[C@@H](CO)NC(=O)N[C@H](Cc2ccccc2)Cn2cc(-c3ccccn3)nn2)oc(C(C)=O)c1C(=O)OC,1.48,-0.123,-0.379,1.01 (inactive),0.384,0.17,-0.371,-0.15,-0.328,-0.285
